{"source": "PubChem BioAssay (NCATS)", "target": "Alpha-galactosidase A (Homo sapiens) (UniProt P06280)", "sequence (P06280 whole entry, looked up)": "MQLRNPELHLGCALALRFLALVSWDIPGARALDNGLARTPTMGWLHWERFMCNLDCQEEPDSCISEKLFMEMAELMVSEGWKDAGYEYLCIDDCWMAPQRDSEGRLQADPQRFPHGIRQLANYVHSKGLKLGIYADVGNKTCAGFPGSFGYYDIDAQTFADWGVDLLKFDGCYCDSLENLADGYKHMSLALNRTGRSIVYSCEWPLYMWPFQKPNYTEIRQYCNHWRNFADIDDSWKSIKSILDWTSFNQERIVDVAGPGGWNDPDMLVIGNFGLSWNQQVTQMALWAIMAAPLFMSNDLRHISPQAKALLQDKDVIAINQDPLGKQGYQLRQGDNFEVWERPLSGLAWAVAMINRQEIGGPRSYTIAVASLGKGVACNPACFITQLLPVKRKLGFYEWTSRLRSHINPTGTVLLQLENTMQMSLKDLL", "experiment": "Counterscreen for Glucocerebrosidase Inhibitors: qHTS Assay for Human alpha-Galactosidase at pH 4.5 (AID 992)", "outline": "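Enzyme at 2 nM final was combined with compound (0.7 nM to 77 uM) and 80 uM 4-methylumbelliferyl alpha-D-galactopyranoside in 50 mM citric acid, 0.005% Tween-20, pH 4.5. After 20 min at room temperature, fluorescence was read (Ex 365/Em 440 nm); AC50 came from Hill fits.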", "note": "Activity calls are given as the source filed them. Calls follow the shape of the dose curve; as a rule, active = well fitted curve in the direction sought with a large enough effect; inactive = no such curve, though single readings can be large or run the other way.", "data": [{"smiles": "C[n+]1cc2c3c(ccc2c2ccc4cc5c(cc4c21)OCO5)OCO3", "values": [{"measurement": "outcome", "result": "inactive"}]}, {"smiles": "CC[N+](C)(C)c1cccc(O)c1", "values": [{"measurement": "outcome", "result": "inactive"}]}, {"smiles": "COc1cc(C(=O)OCCCN2CCCN(CCCOC(=O)c3cc(OC)c(OC)c(OC)c3)CC2)cc(OC)c1OC", "values": [{"measurement": "outcome", "result": "inactive"}]}, {"smiles": "O=C(CCNNC(=O)c1ccncc1)NCc1ccccc1", "values": [{"measurement": "outcome", "result": "inactive"}]}]}
